What all share (assay): NCI-60 one-dose screen, 48 h (100 = growth as untreated, 0 = no growth, -100 = all killed)
Details in all cases: 10 µM

For assay [1], the system named is DU-145 prostate.
Assay [2] relates to K-562 leukemia.
The test system of assay [3] is MALME-3M melanoma.
Assay [4] has as its system MDA-MB-231 breast.
In assay [5] the test system is RXF 393 renal.
Assay [6] concerns SF-268 CNS.
Assay [7] concerns SF-295 CNS.
The test system of assay [8] is SF-539 CNS.
The test system of assay [9] is UACC-257 melanoma.
The test system of assay [10] is M14 melanoma.

The structures appear in SMILES notation. About 83,000 compounds went through this panel and 20% of them were active in at least one assay; those are over-represented in the sample as a whole.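 The endpoint reported here, percent growth, reads 100 for growth as untreated, 0 for no net growth and -100 for all cells dead.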 A number with no mark means an inactive call. Activity calls are given as the source filed them. How the source made its calls: active means growth percent below 10; inactive means the rest.

As for `COc1cc2c(c(OC)c1OC)C(=O)CC(c1cccc(NC(=O)c3cccc(N)c3)c1)O2` (stereo not given), the growth in [1] is 83%; in [2], 47.5%; in assay [3] it was 78.8%; in [4], 68.3%; in assay [5], 100%; in [6] it was 81.7%. Moreover, the growth in [7] is 92.8%; in assay [8], 95.3%; in assay [9], 93.4%; in assay [10], 96.5%.

In the case of `O=c1cc(-c2ccccc2)oc2cc(OCCCCNCc3ccccc3)cc(O)c12`, the growth in assay [1] was 27.6%; in assay [2] it was -17.6% (active); in [3] it was -92.6% (active); in [4], -12.4% (active); in assay [5], -79.8% (active); in [6], 43.6%. The growth in assay [7] is -93.5% (active); in assay [8], -96.2% (active); in assay [9] it was -35.6% (active); in assay [10] it was -75.9% (active).

Regarding `COC(=O)C(Cc1ccc(O)c(O)c1)NC(=O)C(CSC/C=C(\C)CCCC(C)CCCC(C)CCCC(C)C)NC(C)=O` (stereo not given), the growth in assay [1] is 75.5%; in [2], 5.33% (active); in assay [3], 87.4%; in assay [4] it was 38.1%; in [5], 48.3%; in assay [6] it was 27.6%. Further, the growth was 1.8% (active) in assay [7], -34.7% (active) in assay [8], 56.4% in assay [9] and 13.9% in [10].

Take `CC(=O)Nc1ccc(-c2cn(-c3cccc(C(=O)Nc4cc(C(F)(F)F)cc(C(F)(F)F)c4)c3)nn2)cn1`: the growth in assay [1] was -47.5% (active); in assay [2] it was -66.1% (active); in [3], -48.3% (active); in [4], -72.5% (active); in assay [5] it was -69.4% (active); in assay [6], -7.7% (active). In addition, the growth is -89.1% (active) in assay [7], -83.7% (active) in [8], -4.2% (active) in [9] and 4.5% (active) in assay [10].

With `COc1cc(-c2nc3cc(Cl)c(Cl)cc3[nH]2)ccc1OCc1nnc(-c2ccc(Br)cc2)o1`, the growth in assay [1] was 47.2%; in assay [2], 6.47% (active); in [3], -78.2% (active); in [4] it was -38.9% (active); in assay [5] it was -77.7% (active); in assay [6], 38.6%. Besides, the growth in assay [7] was -46.1% (active); in [8], -92.4% (active); in assay [9], 4.56% (active); in [10], -9.79% (active).

For `O=c1oc2ccc(-c3ccc(F)cc3F)cc2c(=O)n1-c1ccc(F)cc1`, the growth in [1] was 14.5%; in assay [2], 5.98% (active); in assay [3], -21.2% (active); in assay [4], -5.38% (active); in assay [5], -10.4% (active); in assay [6] it was 2.76% (active). The growth was -19.3% (active) in assay [7], -3.51% (active) in assay [8], 15.5% in [9] and 18.3% in [10].

In the case of `CCCCCCCCCCCCCCCCCCCC(=O)NCCc1c[nH]c2ccc(OC(=O)CCCC(=O)OCCOOCCOOCCOOCCOOCCOOCCOOCCOOCCOOCCOOCCOOCCOOCCOC)cc12`, the growth was 39.8% in [1]; 2.22% (active) in assay [2]; 102% in assay [3]; 44.5% in assay [4]; 91.3% in assay [5]; 16.7% in assay [6]. Moreover, the growth in [7] was 13.3%; in [8], -32.9% (active); in assay [9], 92.5%; in assay [10], 56.4%.

Regarding `Cc1cc(C)cc(Oc2cccc(-c3c(C)nnn3C3CCN(CCN(C)C)CC3)n2)c1`, the growth in [1] was 55.8%; in assay [2], 13.6%; in [3] it was -40.5% (active); in [4], 36.9%; in [5], -6.82% (active); in assay [6], 52.2%. Also, the growth is 32.9% in assay [7], 34.2% in assay [8], -31.7% (active) in assay [9] and 7.14% (active) in [10].

On to `COc1cc2c(cc1OC)/C(=C\c1sc(Nc3ccc(O)cc3)nc1O)C(C(=O)O)=N2`, for which the growth in [1] is 6.39% (active); in assay [2], 11.2%; in assay [3], 12.8%; in assay [4], 29.8%; in assay [5], 25%; in [6], 54.2%. Also, the growth was 11.9% in assay [7], -20.2% (active) in [8], 48.8% in assay [9] and 4.93% (active) in assay [10].

`O=C(Nc1nc2ccc([N+](=O)[O-])cc2s1)Nc1cc(Cl)ccc1I`: the growth in [1] was 17.3%; in assay [2], -5.74% (active); in assay [3] it was -41% (active); in assay [4], -37% (active); in assay [5], -44.8% (active); in assay [6] it was 1.99% (active). The growth in assay [7] was -71% (active); in [8], -74.3% (active); in assay [9], -36.5% (active); in assay [10], -52.7% (active).

With `O=C(Nc1ccc(I)cc1F)c1cc(-c2ccc(F)cc2F)ccc1O`, the growth in assay [1] is 21.5%; in assay [2] it was 7.69% (active); in [3], -21.4% (active); in [4] it was -1.69% (active); in assay [5] it was -9.21% (active); in [6], 8.16% (active). For the same compound, the growth in [7] was -37.7% (active); in assay [8], 0.0441% (active); in [9], -7.17% (active); in [10], 28.8%.

Regarding `Cc1cc(C(F)(F)F)ccc1C(=O)Nc1sc2c(c1C#N)CCC(=O)C2`, the growth was 20.3% in assay [1]; 2.39% (active) in [2]; -82.5% (active) in [3]; -73.4% (active) in [4]; -64.9% (active) in assay [5]; 17.1% in assay [6]. Besides, the growth is -25.5% (active) in assay [7], -79.9% (active) in [8], -39.5% (active) in assay [9] and -59.2% (active) in [10].

For the origin of these results see PubChem BioAssay (NCI).
